Measured values: the supplement of paper PMC10127200
Counter-ions that a name gives are not always drawn.

Key:
Test in all cases: Euclidean distance of Cell Painting phenotypic profile (signed KS, 77 features) to DMSO centroid (dimensionless distance); 5 or 10 uM (library dependent); higher = stronger phenotypic change vs DMSO (phenoactivity)
Conditions in all cases: 48 h
786-O = system: 786-O
Summary of the method: (§1)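 Harmony extracted 77 features from 20X confocal images (9 fields/well) of stained cells, scoring each as a signed Kolmogorov-Smirnov statistic against same-plate vehicle wells. The cells, five cancer lines and a healthy fibroblast line, had received library compounds for 48 h at 10 or 5 uM depending on library, with 0.1% DMSO final. Phenoactivity is the Euclidean distance from each plate-position-corrected, correlation-weighted, top-dose replicate-averaged profile to the median vehicle profile.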

A549 = system: A549
Summary of the method: as §1

DU145 = system: DU145
Summary of the method: as §1

FB = system: FB
Summary of the method: as §1

HEPG2 = system: HEPG2
Summary of the method: as §1

OVCAR4 = system: OVCAR4
Summary of the method: as §1

Row | Compound | Euclidean distance (786-O) | Euclidean distance (A549) | Euclidean distance (DU145) | Euclidean distance (FB) | Euclidean distance (HEPG2) | Euclidean distance (OVCAR4)
1 | COc1cc2nc(N(C)CCCNC(=O)C3CCCO3)nc(N)c2cc1OC (configuration not stated) [Alfuzosin HCl] | 0.985 | 0.664 | 0.632 | 0.744 | 0.675 | 0.907
2 | O=C(NCc1c(F)cc(F)cc1F)c1cn2c(c(O)c1=O)C(=O)N1[C@H]3CC[C@H](C3)O[C@@H]1C2 [Bictegravir] | 1.77 | 3.73 | 2.63 | 2.16 | 1.04 | 2.99
3 | CC[C@@H](CO)NCCN[C@@H](CC)CO [Ethambutol HCl] | 1.4 | 1.22 | 0.738 | 0.916 | 1.17 | 0.884
4 | NC(=O)c1cccc(-c2cccc(OC(=O)NC3CCCCC3)c2)c1 | 0.656 | 0.944 | 0.753 | 0.99 | 1.61 | 1.17
5 | O=C(O[C@@H]1Cc2c(O)cc(O)cc2O[C@@H]1c1ccc(O)c(O)c1)c1cc(O)c(O)c(O)c1 [(-)-Epicatechin gallate] | 1.61 | 0.725 | 1.16 | 1.3 | 0.724 | 0.782
6 | CC/C(=C(/CC)c1ccc(O)cc1)c1ccc(O)cc1 [Diethylstilbestrol] | 0.795 | 0.688 | 0.96 | 0.826 | 0.721 | 0.682
7 | CC[C@H](C)[C@H](NC(=O)[C@H](Cc1ccc(O)cc1)NC(=O)[C@@H](NC(=O)[C@H](CCCN=C(N)N)NC(=O)[C@@H](N)CC(=O)O)C(C)C)C(=O)N[C@@H](Cc1cnc[nH]1)C(=O)N1CCC[C@H]1C(=O)N[C@@H](Cc1ccccc1)C(=O)O [Angiotensin II human Acetate] | 1.66 | 0.986 | 0.817 | 1.24 | 0.532 | 0.985
8 | CC(=O)OCC1=C(C(=O)O)N2C(=O)[C@@H](NC(=O)Cc3cccs3)[C@H]2SC1 [Cephalothin] | 1.38 | 0.786 | 0.824 | 1.24 | 1.28 | 1.23
9 | CN(C)CCC=C1c2ccccc2C=Cc2ccccc21 [Cyclobenzaprine HCl] | 1.1 | 1.26 | 1.14 | 1.88 | 1.52 | 1.16
10 | N[C@@H](Cc1cc(I)c(Oc2cc(I)c(O)c(I)c2)c(I)c1)C(=O)O [L-Thyroxine] | 1.38 | 1.12 | 1.19 | 0.961 | 0.718 | 1.45
11 | O=C(CCCN1CC=C(n2c(=O)[nH]c3ccccc32)CC1)c1ccc(F)cc1 [Droperidol] | 1.34 | 0.569 | 0.766 | 0.888 | 0.689 | 0.73
12 | CC(COc1ccccc1)N(CCCl)Cc1ccccc1 (configuration not stated) [Phenoxybenzamine HCl] | 1.48 | 0.892 | 1.06 | 0.978 | 0.778 | 1.55
13 | O=c1ccc2cc(O)c(O)cc2o1 [Esculetin] | 1.31 | 0.797 | 1.69 | 0.959 | 1.2 | 0.988
14 | NC(=O)c1cc[n+](CC2=C(C(=O)O)N3C(=O)[C@@H](NC(=O)[C@@H](c4ccccc4)S(=O)(=O)[O-])[C@H]3SC2)cc1 [Cefsulodin sodium] | 1.11 | 0.966 | 1.58 | 1.06 | 0.633 | 1.15
15 | Cc1nnc(NS(=O)(=O)c2ccc(N)cc2)s1 [Sulfamethizole] | 1.54 | 0.798 | 1.76 | 0.908 | 0.498 | 1.11
16 | CN1CCc2cc3c(cc2C(=O)Cc2ccc4c(c2C1)OCO4)OCO3 [Protopine] | 0.844 | 1.36 | 0.606 | 0.616 | 1.3 | 1.68

Row | Compound | Euclidean distance (786-O) | Euclidean distance (A549) | Euclidean distance (DU145) | Euclidean distance (FB) | Euclidean distance (HEPG2) | Euclidean distance (OVCAR4)
17 | Cc1cc(/C=C/c2ccc3cc(N(C)C)ccc3[n+]2C)c(C)n1-c1ccccc1 [pyrvinium] | 5.7 | 4.29 | 5.05 | 6.77 | 3.9 | 5.35
18 | CC(C)(C)c1cc(NC(=O)Nc2ccc(-c3cn4c(n3)sc3cc(OCCN5CCOCC5)ccc34)cc2)no1 [Quizartinib (AC220)] | 3.28 | 2.67 | 1.42 | 1.43 | 2.93 | 1.37
19 | CC(C)(CO)[C@@H](O)C(=O)NCCC(=O)O [D-Pantothenic acid] | 1.36 | 0.696 | 0.734 | 1.08 | 0.485 | 1.11
20 | CC(C)NC[C@@H](C(=O)N1CCN(c2ncnc3c2[C@H](C)C[C@H]3O)CC1)c1ccc(Cl)cc1 [Ipatasertib (GDC-0068)] | 2.48 | 2.97 | 2.12 | 2.49 | 1.13 | 2.11
21 | Cc1nc2c([nH]1)-c1ccccc1N(C(=O)c1ccc(NC(=O)c3ccccc3-c3ccccc3)cc1)CC2 [Conivaptan HCl] | 1.3 | 1.1 | 1.42 | 1.28 | 1.72 | 1.57
22 | COc1cc2nccc(Oc3ccc(NC(=O)NC4CC4)c(Cl)c3)c2cc1C(N)=O [Lenvatinib (E7080)] | 2.11 | 0.779 | 1.02 | 3.36 | 1.02 | 1.33
23 | O=c1cc(-c2ccccc2)oc2cc(O)c(O)c(O)c12 [Baicalein] | 1.38 | 1.65 | 1.25 | 2.7 | 0.918 | 1.08
24 | Cc1c(C(=O)N2CCOc3ccc(-c4ccc(N)nc4)cc3C2)ccc(S(C)(=O)=O)c1F | 2.49 | 2.65 | 1.99 | 3.46 | 2.59 | 3.43
25 | O=C1N=C(O)NC1(c1ccccc1)c1ccccc1 [Phenytoin sodium] | 0.57 | 0.743 | 0.884 | 1.08 | 0.937 | 1.27
26 | CSCC[C@H](N)C(=O)O [L-methionine] | 1.08 | 0.829 | 1.25 | 0.928 | 0.685 | 1.71
27 | CCCCCOc1ccc(-c2cc(-c3ccc(C(=O)N[C@H]4C[C@@H](O)[C@@H](O)NC(=O)[C@@H]5[C@@H](O)[C@@H](C)CN5C(=O)[C@H]([C@H](O)CC(N)=O)NC(=O)[C@H]([C@H](O)[C@@H](O)c5ccc(O)c(OS(=O)(=O)O)c5)NC(=O)[C@@H]5C[C@@H](O)CN5C(=O)[C@H]([C@@H](C)O)NC4=O)cc3)no2)cc1 [Micafungin Sodium] | 1.25 | 1.24 | 1.1 | 1.25 | 1.15 | 1.27
28 | O=C(NCc1cccc(O)c1)Nc1nc(-c2ccncc2)cs1 | 1.82 | 1.54 | 3.26 | 3.61 | 1.47 | 1.88
29 | CC(=O)O[C@@]12CO[C@@H]1C[C@H](O)[C@@]1(C)C(=O)[C@H](O)C3=C(C)[C@@H](OC(=O)[C@H](O)[C@@H](NC(=O)OC(C)(C)C)c4ccccc4)C[C@@](O)([C@@H](OC(=O)c4ccccc4)[C@H]21)C3(C)C [Docetaxel Trihydrate] | 3.61 | 3.08 | 3.17 | 2.26 | 2.15 | 2.49
30 | CCC(=O)NS(=O)(=O)c1ccc(-c2c(-c3ccccc3)noc2C)cc1 [Parecoxib Sodium] | 0.662 | 0.521 | 0.541 | 0.844 | 0.676 | 0.905
31 | CC(C)(O)CNc1nc(Nc2ccnc(C(F)(F)F)c2)nc(-c2cccc(C(F)(F)F)n2)n1 [Enasidenib (AG-221)] | 1.17 | 0.727 | 1.69 | 1.4 | 1.82 | 1
32 | C/C(=N\NC(=S)N1CCC1)c1ccccn1 | 3.65 | 3.49 | 3.44 | 3.45 | 4.41 | 4.89
